# IL1B secr inh – inhibitors of inflammasome signaling (IL-1 beta secretion). THP-1 LPS/ATP IL-1B secretion, AlphaLISA, 16 h; active compounds read low. activity change, % at 57.5 µM. 360,000 compounds, 4.7% hits. AID 743279; in the data active = activity change below about -50%; inconclusive = mostly about -30% to -49%
#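 Secreted IL-1B measured by AlphaLISA bead assay after 16 h compound exposure of THP-1 cells; compounds (final up to 57.5 uM) added 1 h before LPS (250 ng/mL) and ATP (1.25 mM) stimulation; lower signal means less secretion.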
# ELG1 DNA repair – ELG1-dependent DNA repair inhibition; HEK293T ELG1-luciferase reporter, luminescence, 16 h; DNA damage induced by 5-fluorouridine; Potency, µM (series often up to 46.1 µM), inactives show at the highest dose activity change, negative = inhibition, hits mostly inhibitors; 330,000 compounds, 2.3% hits; AID 504467; note: potency is the fitted concentration of half-maximal effect; nearly all actives have a fitted effect of over 55% in size
#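 Overnight (16 hr) co-exposure of 2,000 cells/well to 5-fluorouridine and compound at 37 °C preceded detection. Luciferase was quantified via ONE-Glo luminescence; loss of signal denotes inhibition.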
# DT40 TDP1 no CPT – qHTS for Inhibitors of human tyrosyl-DNA phosphodiesterase 1 (TDP1): qHTS in cells in absence of CPT; DT40 Tdp1-/- hTDP1 cells, no CPT, ATP luminescence, 48 h; Potency, µM (highest dose often 46.2 µM), inactives show top-dose activity change, negative = growth inhibition, usual class: inhibitors; 420,000 compounds, 15% hits; AID 686978, 2013; note: potency is the fitted concentration of half-maximal effect; nearly all actives have a fitted effect of over 55% in size
#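 DT40 Tdp1-/-;hTDP1 cells, no CPT (DMSO vehicle only), 400 cells/well; compounds pin-transferred; ≥48 hr, 37 °C; CellTiter-Glo 30 min RT dark, luminescence read.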
# DT40 TDP1 CPT – DT40-hTDP1 cell growth loss with CPT. chicken DT40 Tdp1-/-;hTDP1 cells + 20 nM CPT, ATP luminescence, 48 h. Potency, µM (top dose mostly 46.2 µM), inactives show top-dose activity change, negative = growth inhibition, most hits filed as inhibitors. 420,000 compounds, 12% hits. AID 686979; note: potency is the fitted concentration of half-maximal effect; nearly all actives have a fitted effect of over 55% in size
#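 Chicken DT40 Tdp1-/- cells stably complemented with human TDP1 were seeded at 400 cells/well in medium containing 20 nM camptothecin, exposed to pin-transferred compounds, and grown at 37 °C for at least 48 hr. Viability was read as ATP luminescence.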
# HT1080NT lethal – kills 2HG-producing HT-1080-NT fibrosarcoma cells. HT-1080-NT fibrosarcoma viability, CellTiter-Glo ATP luminescence, 48 h. Potency, µM (top dose mostly 46.1 µM), without a hit: at the top dose activity, negative = less viability, most hits filed as cytotoxic. AID 686970. 360,000 compounds, 1.6% hits;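 note: NT is the 2HG producing partner of a matched IDH1 knockdown line; potency is the fitted concentration of half-maximal effect; 0% = DMSO-treated cells and -100% = media-only wells without cells; nearly all actives have a fitted effect of over 55% in size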
#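 Read-out is CellTiter-Glo luminescence after 10 minutes at room temperature, following 48 hours' compound treatment of HT-1080-NT cells (750 cells/well, RPMI, 5% FBS, 37 degrees C).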
# HT1080 IDH1KD tx – HT-1080 IDH1 knockdown cell toxicity (counter line); HT-1080 IDH1 knockdown viability, ATP luminescence, 48 h; Potency, µM (titrated, usually from 46.1 µM), for the others: at the top dose activity, negative = toxicity, actives largely listed as cytotoxic; 360,000 compounds, 2% hits; AID 686971;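 note: potency is the fitted concentration of half-maximal effect; 0% = DMSO wells and -100% = cell-free medium wells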
#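 Cytotoxicity counter-line: IDH1KD HT-1080, 48 h, CellTiter-Glo. Curves classed by r2, magnitude and activity.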
# * marks the source's active call; other numbers are inactive results; ? = inconclusive; nt = no result given; [ ] = another dose, or the depositor's remark. Most compounds without a hit are left out; they make up all but 19% or so of the library. Unless noted, calls come from the whole dose curve; as a rule, active = well fitted curve in the direction sought with a large enough effect; inconclusive = small, poorly fitted or top-dose-only effect, or another doubt; inactive = no such curve, though single readings can be large; an effect the other way counts as inactive or inconclusive. Unless noted, % is set by controls: 0 for no effect and ±100 for the full control effect.
SMILES,IL1B secr inh,ELG1 DNA repair,DT40 TDP1 no CPT,DT40 TDP1 CPT,HT1080NT lethal,HT1080 IDH1KD tx
CCN1C/C(=C/c2cccs2)c2nc3ccccc3c(C(=O)O)c2C1,-7,-8%,2%,3%,-8%,-9%
Cc1ccc(OCCCC(=O)Nc2cc(S(=O)(=O)N3CCOCC3)ccc2N2CCOCC2)cc1,-14,-5%,23µM*,21µM*,0%,5%
CCOC(=O)c1c(C)[nH]c(C(=O)COC(=O)C23CC4CC(CC(Cl)(C4)C2)C3)c1C,0,12µM*,?,-28%,-2%,1%
O=C(Nc1ccccc1)Nc1cc(Cl)cc(Cl)c1,-82*,0%,12µM*,6.5µM*,16µM*,15µM*
Fc1ccc(NC(=S)Nc2cccnc2)cc1Cl,20,?,23µM*,?,3%,2%
Cc1csc(=O)n1CC(=O)Nc1ccc(Cl)c(Cl)c1,-24,?,4%,-29%,-4%,-2%
CCc1ccccc1NC(=O)C1=C(C)C(=O)OC12CCCCCC2,nt,nt,-4%,?,nt,nt
O=C(CNc1cccc2ccccc12)N/N=C/C(Br)=C/c1ccccc1,-28,-21%,10µM*,12µM*,?,?
CCCCC/C=C/C1=CC(=O)C[C@H](c2ccc3c(c2)OCO3)C1,7,-23%,-22%,-29%,0%,-3%
Cc1ccccc1-c1nc(CS(=O)(=O)CC(=O)Nc2c(C)cccc2C)c(C)o1,nt,nt,18µM*,?,nt,nt
O=C(O)/C=C/C(=O)N1CCN(c2ccccc2F)CC1,24,2%,-22%,-1%,7%,17%
CCCCC/C=C\C/C=C\C/C=C\C/C=C\CCCC(=O)O[C@@H](CO)COCCCCCCCCCCCCCCCC,nt,nt,0%[4.12 µM],3%[4.12 µM],nt,nt
COc1ccccc1-c1cccc([C@@H]2C[C@H]3[C@@H](CN2)CON3C)c1,0,nt,-10%,-13%,1%,9%
COC(=O)C1=C(Nc2ccc(C)cc2)C=C(C)C(C(=O)OC)C1c1cccc(OC)c1 (stereo not drawn),11,?,?,?,?,?
CCc1ccc(NC(=O)C2CCN(c3ncnc4c3nc3n4CCCCC3)CC2)cc1,19,2.6µM*,?,?,8%,0%
Cc1cccc(NC(=O)c2ccc(S(=O)(=O)N3CCCCC3)cc2)n1,-25,?,-26%,-28%,-6%,0%
CC1=C(C#N)C(C(F)(F)F)(C(F)(F)F)N=C(c2ccco2)N1,-13,0%,16µM*,?,8%,0%
CCn1c(=O)c([N+](=O)[O-])c(N2CCSCC2)c2ccccc21,-18,6.5µM*,23µM*,?,-18%,-13%
COC(=O)C1CCN(C(=O)c2c(-c3ccccc3Cl)noc2C)CC1,5,-1%,-18%,0%,8%,7%
O=c1[nH]nc(Br)c(=O)n1C(c1ccccc1)c1ccccc1,-5,nt,?,21µM*,-6%,-10%
Cc1cc(C)c2sc(NNC(=O)c3ccc(S(=O)(=O)N4CCc5ccccc5C4)cc3)nc2c1,121,1%,2.6µM*,3.3µM*,?,?
Cc1ccc2nc(NC(=O)C3CCN(S(=O)(=O)c4cc([N+](=O)[O-])ccc4Cl)CC3)sc2c1,?,?,6.5µM*,9.2µM*,-4%,-25%
CCC(C)Sc1ccc([C@@H]2[C@@H]3C(=O)N(C)C(=O)[C@@H]3[C@]3(C(=O)OC)CCCCN23)cc1 (stereo partly drawn),-24,3%,?,18µM*,2%,4%
Cc1cccn2c(=O)c3cc(C(=O)NCCN4CCOCC4)c(=N)n(CCCN4CCOCC4)c3nc12,-25,-6%,?,-2%,-6%,0%
Cc1ccc(CNC(=O)C2CCCN(c3nnc(-n4c(C)ccc4C)s3)C2)cc1 (stereo not drawn),nt,nt,18µM*,?,nt,nt
SMILES,IL1B secr inh,ELG1 DNA repair,DT40 TDP1 no CPT,DT40 TDP1 CPT,HT1080NT lethal,HT1080 IDH1KD tx
Nc1ccc(-c2nc3ccc([N+](=O)[O-])cc3[nH]2)cc1,-80*,?,?,?,1%,-2%
Cc1ccc(CNC(=O)C2CCN(S(=O)(=O)c3ccc4[nH]c(=O)ccc4c3)CC2)cc1,nt,nt,7%,-17%,nt,nt
Cc1oc2ccc(O)c(CN3CCN(C)CC3)c2c1C(=O)Nc1ccccc1,nt,nt,-9%,-29%,nt,nt
Cc1cc(C)c2c(=O)cc(C(=O)Nc3sc4c(c3C(=O)NCc3ccccc3)CCCC4)oc2c1,nt,nt,-20%,1%,nt,nt
COc1ccccc1N1CCN(CCOc2c(OC)cccc2OC)CC1,-4,-16%,?,18µM*,-25%,-29%
CCOC(=O)Cc1csc(NC(=O)Cn2c(=O)oc3ccccc32)n1,-84*,-8%,-18%,-29%,-6%,-5%
CC(C)(C)n1ncc(Oc2ccccc2[N+](=O)[O-])c(Cl)c1=O,0,-17%,23µM*,?,-2%,-6%
COc1ccc(NC(=O)CSc2nc3ncccc3[nH]2)cc1OC,-6,?,3%,?,1%,-2%
CCCCCCNC(=O)CNC(=S)N(Cc1cccs1)C1CCCCC1,?,?,?,?,-4%,-2%
O=S(=O)(c1cccc(C(F)(F)F)c1)N1CCC(c2cc(-c3cccc4ccccc34)n[nH]2)CC1,-8,-4%,?,21µM*,-16%,-17%
OCCCNCc1cc2ccc(F)cc2nc1N1CCN(c2cccc(Cl)c2)CC1,nt,nt,-38%,-6%[9.04 µM],nt,nt
CCN(CC)C(=O)C1=C(C)N(CCCOC)C(=O)C(CC(=O)NCc2ccco2)C1 (stereo not drawn),-8,nt,-2%,-2%,14%,4%
NS(=O)(=O)c1ccc2nc(NC(=O)Nc3ccc(F)cc3)sc2c1,?,?,?,-5%,-17%,?
CCCn1nc(C(=O)Nc2nnc(CC)s2)c2ccccc2c1=O,30,?,3%,47%,3%,-1%
C[N+](C)(C)CCC(=O)c1cccc2ccccc12,nt,nt,0.92µM*,0.58µM*,nt,nt
Cc1ccc(N=Cc2cc(Br)cc(Cl)c2O)cc1,99,-4%,-22%,?,-16%,-12%
C=CCn1c(=O)c2ccccc2n2c(SCC(=O)Nc3sc(C(=O)N(CC)CC)c(C)c3C(=O)OCC)nnc12,-17,21µM*,15µM*,23µM*,-11%,-16%
COc1ccc(CNS(=O)(=O)c2c(C(=O)N3CCCCCC3)c(C)n(C)c2C)cc1,-16,17%,6%,-7%,9%,17%
CCOC(=O)c1c(C)[nH]c(C(=O)N/N=C\c2ccccc2O)c1C,29,?,3.7µM*,4.1µM*,7.3µM*,5.8µM*
CC(=O)Nc1ccc(/C=C/c2nc3ccccc3s2)cc1,nt,nt,11µM*,?,nt,nt
CCOc1ccc(NC(=O)CN(C)C(=O)c2ccccc2OCCOc2ccccc2)cc1OCC,-8,12µM*,8.2µM*,?,-6%,-9%
